# Results as given in PubChem BioAssay (NCI).
# Compounds without any hit were thinned out: in the full panel of roughly 83,000, 20% have a hit.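 Step 1: grow cells in 96-well plates. Step 2: add test compound at a single concentration. Step 3: incubate 48 h. Step 4: record percent growth.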 A number with no mark means an inactive call. Activity calls are given as the source filed them. How the source made its calls: active means growth percent below 10; inactive means the rest.
# Tests used:
# Experiment in all cases: NCI-60 one-dose screen, 48 h (100 = growth as untreated, 0 = no growth, -100 = all killed)
# [1] = system: DU-145 prostate; conditions: 10 µM unless noted
# [2] = system: K-562 leukemia; conditions: 10 µM unless noted
# [3] = system: MALME-3M melanoma; conditions: 10 µM unless noted
# [4] = system: RXF 393 renal; conditions: 10 µM unless noted
# [5] = system: SF-295 CNS; conditions: 10 µM unless noted
# [6] = system: UACC-257 melanoma; conditions: 10 µM unless noted
# [7] = system: HCT-15 colon; conditions: 10 µM
# [8] = system: HT29 colon; conditions: 10 µM unless noted
# [9] = system: SNB-75 CNS; conditions: 10 µM unless noted
# [10] = system: SNB-19 CNS; conditions: 10 µM unless noted
# [11] = system: PC-3 prostate; conditions: 10 µM unless noted
# [12] = system: SK-MEL-5 melanoma; conditions: 10 µM unless noted
# [13] = system: LOX IMVI melanoma; conditions: 10 µM unless noted
# [14] = system: CAKI-1 renal; conditions: 10 µM unless noted
# [15] = system: A498 renal; conditions: 10 µM unless noted
# [16] = system: HL-60(TB) leukemia; conditions: 10 µM unless noted
# [17] = system: MOLT-4 leukemia; conditions: 10 µM
# [18] = system: T-47D breast; conditions: 10 µM unless noted
# [19] = system: BT-549 breast; conditions: 10 µM
# [20] = system: HCC-2998 colon; conditions: 10 µM unless noted
SMILES,growth [1],growth [2],growth [3],growth [4],growth [5],growth [6],growth [7],growth [8],growth [9],growth [10] [%],growth [11],growth [12],growth [13],growth [14],growth [15],growth [16],growth [17],growth [18],growth [19],growth [20]
Nc1ncnc2c1c(C(=O)NO)cn2C1OC(CO)C(O)C1O (stereo unspecified),-32.1% (active),-3.31% (active),-41.1% (active),-26.9% (active),-47.6% (active),-48% (active),-9.1% (active),7.07% (active),4.46% (active),11.9,-20.9% (active),-93% (active),-5.18% (active),-23.1% (active),-30.1% (active),-43% (active),-32.9% (active),-11.1% (active),-0.861% (active),-38.7% (active)
CC[C@@H](C)/C=C(C)/C=C/C(=O)c1c(O)c(-c2ccc(O)cc2)cn(O)c1=O,15.5%,12.1%,-7% (active),19.8%,-28.7% (active),-29.8% (active),30.7%,–,2.38% (active),13.6,37.7%,-75.6% (active),3.82% (active),-54.9% (active),39.3%,–,–,15.8%,18%,36.4%
CC(C)[C@]12O[C@H]1[C@@H]1O[C@]13[C@]1(O[C@H]1C[C@H]1C4=C(CC[C@@]13C)C(=O)OC4)[C@@H]2OC(=O)OC(C)(C)C,8.08% (active),–,-35.6% (active),-52.2% (active),-28.7% (active),-7.48% (active),8.8% (active),1.27% (active),-60.5% (active),16.5,19.8%,-2.1% (active),–,-49.8% (active),-36.6% (active),-15.7% (active),-3.98% (active),23.8%,-12.2% (active),-38% (active)
CC(C)C1c2ccc(O)cc2Oc2nc(N)c(C#N)c(N)c21 (stereo unspecified),115%,92.5%,–,–,107%,105%,107%,109%,81.4%,101,92.1%,91%,103%,93.5%,88.4%,102%,98.1%,87.5%,84.2%,–
O=C(NCc1ccc([N+](=O)[O-])cc1)Nc1ccc(S(=O)(=O)F)cc1,102%,93%,78.7%,59.9%,–,83%,87.1%,91.9%,86.2%,88.6,74.6%,79.9%,92.9%,78%,55.9%,85.1%,87.3%,57%,94.9%,99.2%
CC(=O)[O][Hg][c]1nc2c(c(=O)n(C)c(=O)n2C)n1C,107%,60.3%,49.8%,97.6%,98.9%,98%,107%,95.6%,77.8%,98.2,93.7%,90.8%,-28.5% (active),83.5%,125%,104%,100%,88.8%,111%,131%
C[C@]12CC[C@@H]3c4ccc(OC(=O)Cc5ccc(N(CCCl)CCCl)cc5)cc4CC[C@H]3[C@@H]1CC[C@@H]2OC(=O)Cc1ccc(N(CCCl)CCCl)cc1,103%,106%,113%,–,103%,–,113%,117%,84.7%,107,84.8%,87%,108%,101%,121%,–,104%,121%,–,–
NC(=O)NC(=O)CI,101%,17.7%,-43.6% (active),65%,119%,79.1%,85.7%,99.1%,106%,86.3,98.5%,93.9%,-67.3% (active),–,97.9%,98.3%,13.8%,8.8% (active),85.8%,113%
CC1(C)N=C(N)N=C(N)N1c1ccc(CNC(=O)Nc2ccc(S(=O)(=O)F)c(Cl)c2)c(Cl)c1,31.7%,16.4%,54.5%,50.6%,–,23%,47.5%,7.61% (active),69.2%,56,4.03% (active),24.1%,11.9%,–,61.3%,21.8%,22.1%,60.3%,48.6%,39.7%
O=C1C=CC(=O)C2C1C1(Cl)C(Cl)=C(Cl)C2(Cl)C1(Cl)Cl (stereo unspecified),70.1%,29.2%,49.2%,23.9%,39.5%,57.5%,54.3%,76.7%,40.3%,73.8,44.3%,47.5%,50.5%,51.8%,36.1%,9.38% (active),59.5%,28%,36.4%,–
C=CC(=O)NC(O)C(Cl)(Cl)Cl (stereo unspecified),106%,97.1%,85.5%,129%,95.6%,92.3%,97.1%,106%,100%,105,102%,119%,–,93.5%,120%,97.7%,83.8%,93.4%,97.5%,104%
COc1ccc(-c2ccc(OC)c(OC)c2OC)cc1,13.8%,10.1%,33.2%,11.2%,-9.72% (active),43.2%,27.1%,-4.61% (active),-11% (active),38.9,18.3%,15.3%,16.5%,15.1%,–,-19.1% (active),22.7%,27%,20.2%,23.7%
Cc1cc(N(CCCl)CCCl)ccc1C=Nc1ccc2ccccc2c1,71.5%,80.7%,84.9%,71.5%,–,37.8%,79.7%,92%,72%,84.7,77.2%,74.6%,82.8%,1.75% (active),-77.9% (active),46%,43.7%,5.25% (active),86.1%,94.5%
CC[CH2][Pb]([CH2]CC)([CH2]CC)[O]C(=O)C(F)(F)F,-100% (active),2.17% (active),-89.2% (active),-73.9% (active),-87.6% (active),–,-88.2% (active),-61.5% (active),-99.9% (active),–,–,-98.3% (active),-82.3% (active),-95.2% (active),-97.6% (active),-29.7% (active),-27.8% (active),-68.1% (active),-95.3% (active),-84.4% (active)
O=C(CI)Nc1ccc(Br)cc1,23.3%,-41.1% (active),-65% (active),26.5%,98.2%,92.9%,1.13% (active),-87.4% (active),96.7%,92.1,87.3%,62.6%,-78.6% (active),-67.5% (active),142%,69.6%,-28.4% (active),26.7%,–,102%
CCC(C)[C@H]1O[C@]2(C=C[C@@H]1C)C[C@@H]1C[C@@H](C/C=C(\C)[C@@H](OC3C[C@H](OC)C(O[C@H]4C[C@H](OC)[C@@H](O)[C@H](C)O4)[C@H](C)O3)[C@@H](C)/C=C/C=C3\CO[C@@H]4[C@H](O)C(C)=C[C@@H](C(=O)O1)[C@]34O)O2 (stereo partly specified),11.4%,–,–,–,-41.9% (active),-17.1% (active),-20.2% (active),-63.6% (active),3.26% (active),23.2,-5.32% (active),-79.2% (active),-93.1% (active),19.8%,-24.9% (active),-26.2% (active),-26.6% (active),0.0336% (active),-39.1% (active),-49% (active)
O=C(CCl)NCNC(=O)CCl,103%,98.9%,114%,107%,56.5%,76.5%,91.4%,105%,85.9%,108,86.4%,92.7%,–,56.8%,109%,102%,90.4%,92.6%,86.7%,111%
